Among the data in PubChem BioAssay (NCATS) are Potency values, retold here.

Assay [1] has as its target Calcium and integrin-binding protein 1 (Homo sapiens) (UniProt Q99828). The assay is described as follows: Primary qHTS for Identification of Calcium Integrin Binding Protein 1 (CIB1) Competitor (AID 1508620).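 Note: GST tagged CIB1 binding a fluorescein labelled alphaIIb integrin peptide tracer; top concentration of the series differs between compounds.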 The note with it: CIB1-GST / FITC-alphaIIb peptide fluorescence polarization; series mostly up to 114 µM. Summed up: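 Fluorescence polarization competition: CIB1-GST (1 uM final) preincubated with compound 15 min at room temperature, then FITC-labeled alphaIIb peptide (100 nM final) added for another 15 min. Polarization read at Ex 480/Em 540.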
Background: qHTS replaces the single test concentration by a dilution series.

Assay [2] is described as follows: Primary qHTS for inhibitors of nuclear receptor binding SET domain protein 2 (NSD2) in an isogenic RCH-ACV NSD2 p.E1099K mutant (9B) (AID 1645876). Note: nearly all actives have a fitted effect of over 70% in size. Note: potency is the fitted concentration of half-maximal effect. The note with it: RCH-ACV (leukaemia line) NSD2 E1099K (9B) viability, CellTiter-Glo, 72 h; series mostly up to 44.9 µM.

Structures are written as SMILES. Inconclusive results are not listed. A call without a number means that no potency is given here. Activity calls are given as the source filed them. Calls come from the whole dose curve; as a rule, active = well fitted inhibition curve with a large enough effect; inconclusive = small, poorly fitted or top-dose-only effect; inactive = flat fitted curve, though single readings scatter.

Sequence of Calcium and integrin-binding protein 1 (Homo sapiens) (Q99828 whole entry, looked up): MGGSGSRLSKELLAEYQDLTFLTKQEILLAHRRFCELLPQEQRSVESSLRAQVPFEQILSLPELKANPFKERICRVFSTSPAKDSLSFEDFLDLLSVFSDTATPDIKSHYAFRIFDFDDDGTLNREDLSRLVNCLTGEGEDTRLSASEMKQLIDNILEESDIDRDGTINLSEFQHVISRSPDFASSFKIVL

Consider `C=C[C@H]1[C@H](O[C@@H]2O[C@H](CO)[C@@H](O)[C@H](O)[C@H]2O)OC=C(C(=O)OC)[C@H]1CC(=O)O`, for which the Potency entry in assay [1] and in assay [2] was “inactive” in each case.
As for `C[C@@H]1O[C@@H](O[C@H]2[C@H](O)[C@@H](O)[C@H](OC3CCC4(C)C5CCC(C)(C(CO)OC6OC(CO)C(O)C(O)C6O)CC5=CCC4C3(C)C)O[C@@H]2CO)[C@H](O)[C@H](O)[C@H]1O` (some centres not stated), the Potency entry in assay [1] and in assay [2] was “inactive” throughout.
On to `CN(C)CCCCC(=O)Nc1ccc(NC(=S)NC(=O)c2ccc(C(C)(C)C)cc2)cc1`, for which the Potency result in assay [1] was “inactive”. In assay [2], the Potency was 1830 nM (active).
The like results for `CC1OC(OC2CCC3(C)C(CCC4(C)C3CC=C3C5CC(C)(C)CCC5(C(=O)OC5OC(CO)C(O)C(O)C5O)CCC34C(=O)O)C2(C)C)C(O)C(O)C1O` (configuration not stated) were, in that order, “inactive” and “inactive”.
With `OC[C@H]1O[C@@H](OCCc2ccc(O)cc2)[C@H](O[C@@H]2OC[C@](O)(CO)[C@H]2O)[C@@H](O)[C@@H]1O`, the Potency entry in assay [1] and in assay [2] was “inactive” each time.
With `C=C(C(=O)O)C1CC(O)C2(C)CCCC(=C)C2C1` (configuration not stated), the Potency result in assay [1] and in assay [2] was “inactive” in each case.
